# In PubChem BioAssay (NCI):
# The panel holds about 83,000 compounds, 20% with a hit somewhere; the sample as a whole holds those more often.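 Testing used 96-well plates and a 48-hour single-concentration exposure. Example: -40 means 40% of the starting cells died.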 Values without a mark were called inactive. Activity calls are given as the source filed them. Rule for the calls: active = growth percent below 10; inactive = the rest.
# Tests used:
# Experiment in all cases: NCI-60 one-dose screen, 48 h (100 = growth as untreated, 0 = no growth, -100 = all killed)
# Conditions in all cases: 10 µM unless noted
# HT29 colon = test system: HT29 colon
# SNB-75 CNS = test system: SNB-75 CNS
# SNB-19 CNS = test system: SNB-19 CNS
# U251 CNS = test system: U251 CNS
# PC-3 prostate = test system: PC-3 prostate
# SK-MEL-5 melanoma = test system: SK-MEL-5 melanoma
# UACC-62 melanoma = test system: UACC-62 melanoma
# LOX IMVI melanoma = test system: LOX IMVI melanoma
# SK-MEL-28 melanoma = test system: SK-MEL-28 melanoma
# SK-MEL-2 melanoma = test system: SK-MEL-2 melanoma
# EKVX NSCLC = test system: EKVX NSCLC
# SN12C renal = test system: SN12C renal
# UO-31 renal = test system: UO-31 renal
# ACHN renal = test system: ACHN renal
# CAKI-1 renal = test system: CAKI-1 renal
# A498 renal = test system: A498 renal
# CCRF-CEM leukemia = test system: CCRF-CEM leukemia
# MOLT-4 leukemia = test system: MOLT-4 leukemia
# SR leukemia = test system: SR leukemia
# TK-10 renal = test system: TK-10 renal
Structure (SMILES),growth (HT29 colon),growth (SNB-75 CNS),growth (SNB-19 CNS),growth (U251 CNS),growth (PC-3 prostate),growth (SK-MEL-5 melanoma),growth (UACC-62 melanoma),growth (LOX IMVI melanoma),growth (SK-MEL-28 melanoma),growth (SK-MEL-2 melanoma),growth (EKVX NSCLC),growth (SN12C renal),growth (UO-31 renal),growth (ACHN renal),growth (CAKI-1 renal),growth (A498 renal),growth (CCRF-CEM leukemia),growth (MOLT-4 leukemia),growth (SR leukemia),growth (TK-10 renal)
NC(=O)c1cc(-c2ccc3ncnc(N4CCc5cc(F)c(Cl)cc54)c3c2)cnc1N,21%,-25% (active),39.5%,40.8%,25%,52.1%,26%,24%,28.8%,-51.5% (active),13.6%,23.4%,22.3%,23.1%,19.9%,-68.3% (active),21%,-11.8% (active),18.5%,–
O=c1[nH]c2ccc(Cl)cc2cc1CSc1ccccc1Nc1nccc(-c2ccc(Cl)cc2)n1,109%,76.6%,95%,79.7%,69%,95.1%,75.9%,98.4%,106%,129%,80.5%,87.1%,81.2%,95.7%,82.5%,88.1%,90.6%,60.9%,77.2%,–
Nc1ncc(-c2ccc3ncnc(N4CCc5cc(F)c(Cl)cc54)c3c2)cc1CO,12.7%,-28.6% (active),19.1%,18.8%,8.02% (active),-72.4% (active),-60.5% (active),7.2% (active),-4.29% (active),-63.4% (active),-15.8% (active),14.7%,6.11% (active),5.95% (active),2.97% (active),-64% (active),6.14% (active),-14.6% (active),-6.6% (active),–
C[C@@H](Nc1c(C#N)cnc2ccc(-c3cnc(N)nc3)cc12)c1ccccc1,18.7%,-13.2% (active),26.3%,18.1%,10%,-74.2% (active),-9.74% (active),11.7%,20%,-42.5% (active),4.11% (active),11.8%,4.65% (active),6.57% (active),1.83% (active),-37.8% (active),14%,0.24% (active),7.92% (active),–
N[C@@H](Cc1cn(-c2ccnc3ccccc23)nn1)C(=O)O,102%,98.5%,88.7%,101%,96.2%,103%,95.4%,102%,97%,124%,98.5%,93.2%,88.2%,–,97.3%,110%,103%,107%,95.1%,101%
CS(=O)(=O)c1ccc(-c2nc3ccccn3c2-c2nc3ccc([N+](=O)[O-])cc3[nH]2)cc1,109%,82.9%,99.6%,104%,86.3%,95.2%,88.6%,100%,98%,105%,91%,94.8%,77.7%,88.6%,86.2%,87.5%,101%,90.3%,95.2%,–
Cc1nc2cnc(N)c(C#Cc3cncc(C(=O)Nc4ccc(Cl)c(C(F)(F)F)c4)c3)c2nc1C,31.5%,44.6%,90%,77.4%,85.3%,86.9%,39.7%,-77.4% (active),44.4%,14.4%,82.4%,36.3%,19.9%,30.3%,18.8%,55.4%,23.2%,35.6%,-18.8% (active),–
COc1cc2nc(-c3ccc(C(F)(F)F)cc3)cc(OCCCNCC3CCCO3)c2cc1OC (stereo not given),-7.81% (active),8.73% (active),75.3%,55.7%,45.4%,4.75% (active),-22.1% (active),-13.4% (active),-26.8% (active),91.7%,61.5%,46.2%,35.9%,31.9%,8.44% (active),17.9%,28.6%,14.3%,8.68% (active),–
OC1CCN(CCCOc2c3ccccc3nc3c2oc2ccc(Cl)cc23)CC1,1.25% (active),21%,21.8%,21.7%,8.35% (active),26.6%,-19.5% (active),-73.8% (active),24.9%,14%,14.8%,18.8%,12.8%,5.57% (active),12.8%,-8.33% (active),19.2%,9.39% (active),8.25% (active),–
O=C1/C(=C/C2=Cc3ccccc3OC2)SC(=S)N1c1ccc(F)cc1,118%,100%,93.2%,94.9%,115%,100%,97.4%,92.5%,97.9%,120%,94.7%,93%,86.3%,76%,90.6%,71.6%,109%,108%,97.2%,–
COc1cc(OC)c(C2C(Cl)C(=O)N2Nc2ncnc3ccccc23)cc1OC (stereo not given),112%,80.5%,98.9%,91.7%,89.6%,99.3%,91.7%,45.6%,105%,121%,95.3%,98.3%,78.8%,90.5%,91.8%,97.2%,102%,105%,104%,–
OC1CCN(CCCOc2c3ccc(Cl)cc3nc3c2oc2ccc(Cl)cc23)CC1,-86% (active),14.9%,29.5%,-93.5% (active),21%,-7.79% (active),-68.4% (active),-92.9% (active),-84.5% (active),50.6%,34.7%,23.2%,7.4% (active),-98.4% (active),3.71% (active),-7.6% (active),-28.8% (active),0.17% (active),-39.3% (active),–
CCCCN1C(=O)/C(=c2\sc3n(c2=O)C2C(NN=3)N(CC)C(=O)N2CC)c2cc(Cl)ccc21 (stereo not given),88.4%,69.1%,90.8%,65.4%,71.2%,66%,47.5%,75.6%,72.1%,79.9%,80.7%,82%,63%,–,50.7%,27.6%,72.2%,74.5%,14.1%,132%
Cc1cccc2sc(/N=C(\N)C(Br)Br)nc12,-30.4% (active),7.62% (active),46.8%,9.02% (active),40.8%,51.4%,22%,-86% (active),38.4%,5.61% (active),19.9%,18.2%,30.6%,-13.5% (active),3.85% (active),38.7%,1.81% (active),2.63% (active),-23.6% (active),–
N#Cc1c(-c2ccc(Cl)cc2)nc(SCc2ccccc2)nc1N1CCNCC1,-47.6% (active),69.5%,69.8%,-65.6% (active),59.2%,84.5%,89.8%,-71.5% (active),108%,112%,71.6%,54.9%,53%,47.8%,53.1%,79.7%,45.9%,52.7%,-24.8% (active),–
CCCC(=O)NC(c1cccnc1)c1cc(C)c2cccnc2c1O (stereo not given),21.5%,77.5%,61.4%,41.3%,56.9%,48.7%,28.4%,40.2%,42.5%,101%,31.5%,45.7%,26.6%,20.2%,28%,63.1%,20.7%,18.8%,22.3%,45.5%
